Results from PubChem BioAssay AID449749 (Broad Institute, 2010).
Among all 2,100 compounds or so, about 1,700 (81%) were called active. The set was probably picked from earlier hits. The list shows a part of the results. Entries with a potency or affinity are not part of this list. Records with an inconclusive call do not appear. How the calls were made is not given here.

target: Replicative DNA helicase DnaB (Mycobacterium tuberculosis (strain ATCC 25618 / H37Rv)) (UniProt P9WMR3); test: DnaB intein splicing inhibitors, dose response, biochemical, M. tuberculosis H37Rv, cell-free fluorescence (AID 449749); conditions: series mostly up to 38 µM
Sequence (P9WMR3 whole entry, looked up): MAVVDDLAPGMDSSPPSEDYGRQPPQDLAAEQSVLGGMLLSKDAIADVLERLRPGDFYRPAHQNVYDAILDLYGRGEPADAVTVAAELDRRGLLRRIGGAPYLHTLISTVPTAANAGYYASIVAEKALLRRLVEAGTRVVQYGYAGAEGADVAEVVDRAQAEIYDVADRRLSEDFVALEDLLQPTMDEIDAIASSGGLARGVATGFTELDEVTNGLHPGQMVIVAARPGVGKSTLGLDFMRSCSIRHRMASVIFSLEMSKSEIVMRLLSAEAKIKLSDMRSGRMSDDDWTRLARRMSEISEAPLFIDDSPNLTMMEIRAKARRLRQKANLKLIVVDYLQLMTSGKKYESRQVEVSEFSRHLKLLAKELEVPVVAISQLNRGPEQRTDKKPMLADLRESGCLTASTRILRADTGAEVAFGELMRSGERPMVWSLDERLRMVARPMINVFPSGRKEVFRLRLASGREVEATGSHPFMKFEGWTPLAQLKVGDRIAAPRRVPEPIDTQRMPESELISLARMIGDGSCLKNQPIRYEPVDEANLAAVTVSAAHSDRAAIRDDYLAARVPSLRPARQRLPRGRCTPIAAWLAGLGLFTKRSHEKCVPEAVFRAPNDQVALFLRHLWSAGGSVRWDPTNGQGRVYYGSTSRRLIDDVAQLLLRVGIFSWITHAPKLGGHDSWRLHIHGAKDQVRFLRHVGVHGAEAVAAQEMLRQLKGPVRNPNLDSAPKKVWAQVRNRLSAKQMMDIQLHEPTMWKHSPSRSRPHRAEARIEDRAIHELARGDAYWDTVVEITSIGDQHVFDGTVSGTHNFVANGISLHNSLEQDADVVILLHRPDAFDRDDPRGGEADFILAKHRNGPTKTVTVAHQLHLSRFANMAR

SMILES | outcome
OCCNC(=S)Nc1ccc2nsnc2c1 | inactive
CCCCNC(=O)c1c(N)n(Cc2ccc3c(c2)OCO3)c2nc3ccccc3nc12 | inactive
Cc1ccsc1C=Nc1ccc(O)cc1 | inactive
C=CCn1c(N)c(C(=O)Nc2cccc(C)c2)c2nc3ccccc3nc21 | inactive
CN1/C(=C/C(=O)c2nc(S(C)(=O)=O)ncc2Cl)C(C)(C)c2ccccc21 | inactive
ONc1cccnc1-n1nc(C(F)(F)F)cc1C(F)(F)F | inactive
CCCCCn1c(N)c(C(=O)NCc2cccs2)c2nc3ccccc3nc21 | inactive
O=[N+]([O-])c1cncc([N+](=O)[O-])c1Nc1cccc(O)c1 | inactive
CCOc1ccc2c(c1)-c1c(ssc1=S)C(C)(C)N2 | inactive
